Data: paper PMC5540273 (PLoS ONE, 2017)

What was measured:
Conditions in all cases: concentration: 1 μM, replicates: in singlicate; n = 1
[1] = tested on: T1, RSK4(Kin.Dom.1-N-terminal)
T1 construct: gene RPS6KA6

[2] = tested on: T2, RSK4(Kin.Dom.2-C-terminal)
T2 construct: gene RPS6KA6

[3] = tested on: S6K1
[4] = tested on: SBK1
[5] = tested on: SGK2
[6] = tested on: SGK3
[7] = tested on: SGK
[8] = tested on: SIK2
[9] = tested on: SIK
[10] = tested on: SLK
[11] = tested on: T3, SNARK
T3 construct: gene NUAK2

[12] = tested on: SNRK
[13] = tested on: SRC
[14] = tested on: SRMS
[15] = tested on: SRPK1
[16] = tested on: SRPK2
[17] = tested on: SRPK3
[18] = tested on: STK16
[19] = tested on: STK33
[20] = tested on: STK35
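Further: KINOMEscan kinase panel screen.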

| SMILES | %Inh [1] | %Inh [2] | %Inh [3] | %Inh [4] | %Inh [5] | %Inh [6] | %Inh [7] | %Inh [8] | %Inh [9] | %Inh [10] | %Inh [11] | %Inh [12] | %Inh [13] | %Inh [14] | %Inh [15] | %Inh [16] | %Inh [17] | %Inh [18] | %Inh [19] | %Inh [20] |
| --- | --- | --- | --- | --- | --- | --- | --- | --- | --- | --- | --- | --- | --- | --- | --- | --- | --- | --- | --- | --- |
| Nc1ncc(-c2ccc3nccc(-c4ccncc4)c3c2)cc1S(=O)(=O)N1CCCCC1 [GSK1693850] | 8% | 50% | 7% | 14% | 0% | 17% | 0% | 0% | 0% | 69% | 22% | 0% | 0% | 0% | 20% | 0% | 0% | 21% | 55% | 0% |
| Fc1cc(Cl)ccc1Nc1ccnc2cc(-c3ccc(CN4CCOCC4)o3)ccc12 [GW560109] | 0% | 90.3% | 26% | 37% | 6% | 0% | 0% | 100% | 97.4% | 32% | 0% | 7% | 99.2% | 15% | 35% | 0% | 10% | 0% | 6% | 92.1% |
| CSc1ccc(NC2=C(c3ccc(Cl)cc3)C(=O)NC2=O)cc1 [SB-317658] | 5% | 0% | 0% | 29% | 0% | 0% | 0% | 9% | 25% | 8% | 12% | 0% | 17% | 3% | 0% | 7% | 9% | 24% | 0% | 0% |
| Cl.Cl.NCC(NC(=O)c1cc(-c2cccnc2)c(-c2ccnc3[nH]ccc23)s1)c1ccccc1 (stereo not drawn) [GSK1323434] | 0% | 31% | 27% | 42% | 51% | 70% | 27% | 0% | 12% | 32% | 65% | 0% | 33% | 0% | 44% | 14% | 0% | 26% | 18% | 0% |
| O=C(Nc1n[nH]c2nc(-c3ccccc3)ccc12)C1CC1 [SB-708999] | 30% | 1% | 17% | 9% | 15% | 47% | 23% | 0% | 28% | 12% | 56% | 0% | 0% | 0% | 22% | 23% | 7% | 16% | 0% | 1% |
| COc1ccc(C2=C(Nc3cccc(O)c3)C(=O)NC2=O)cc1 [SB-390766] | 0% | 20% | 17% | 8% | 11% | 9% | 0% | 0% | 0% | 27% | 0% | 0% | 0% | 0% | 49% | 0% | 0% | 34% | 100% | 0% |
| Cn1cc(-c2cnc(N)c3c(-c4ccc5c(c4)CCN5C(=O)Cc4ccccc4)csc23)cn1 [GSK2593074] | 0% | 18% | 16% | 0% | 6% | 0% | 21% | 9% | 42% | 69% | 12% | 0% | 81% | 55% | 3% | 0% | 0% | 24% | 0% | 4% |
| N#Cc1cnc2cc(-c3cnc(CNCCN4CCOCC4)s3)ccc2c1Nc1ccc(Oc2ccccc2)cc1 [GW664114] | 11% | 14% | 61% | 1% | 0% | 4% | 1% | 16% | 45% | 67% | 0% | 0% | 94.1% | 95.9% | 30% | 0% | 0% | 12% | 2% | 97.7% |
| Nc1cccc(-c2ccc3c(N)n[nH]c3c2)c1 [GSK2193613] | 0% | 25% | 0% | 8% | 0% | 34% | 33% | 0% | 0% | 2% | 22% | 0% | 0% | 3% | 54% | 16% | 0% | 15% | 0% | 0% |
| COc1cccc(C2=C(Nc3cccc(O)c3)C(=O)NC2=O)c1 [SB-390771] | 0% | 37% | 11% | 4% | 0% | 16% | 0% | 3% | 0% | 69% | 0% | 0% | 0% | 0% | 2% | 0% | 13% | 100% | 0% | 0% |
| Cc1cccc(Nc2nc(N[C@H]3CCCC[C@H]3N)ncc2C(N)=O)c1.Cl [GSK986310] | 12% | 30% | 16% | 71% | 4% | 0% | 0% | 26% | 53% | 72% | 39% | 11% | 65% | 0% | 44% | 0% | 0% | 24% | 55% | 28% |
| CN(C)c1ncnc2nc[nH]c12 [SKF-31736] | 28% | 8% | 29% | 0% | 23% | 0% | 14% | 0% | 0% | 0% | 0% | 0% | 0% | 20% | 0% | 10% | 17% | 0% | 0% | 0% |
| CN(c1ccc(F)c(NC(=O)c2cccc(OC(C)(C)C#N)c2Cl)c1)c1ccc2nc(NC(=O)C3CC3)sc2n1 | 4% | 0% | 1% | 18% | 0% | 2% | 0% | 39% | 97% | 14% | 0% | 12% | 99% | 0% | 52% | 0% | 0% | 0% | 0% | 0% |
| CN(c1ccc(NC(=O)Nc2cccc(Cl)c2)cc1)c1ccnc(N)n1.Cl [GW830707] | 0% | 0% | 0% | 3% | 0% | 0% | 0% | 0% | 0% | 20% | 0% | 0% | 15% | 3% | 3% | 0% | 8% | 6% | 2% | 0% |
| Fc1cc(Cl)ccc1Nc1ccnc2cc(-c3ccc(CN4CCSCC4)o3)ccc12 [GW560106] | 0% | 87% | 0% | 0% | 0% | 0% | 0% | 81% | 97.2% | 65% | 0% | 0% | 99% | 21% | 42% | 23% | 0% | 0% | 20% | 20% |
| Cn1cc(-c2ccc3c(c2)CCN3C(=O)Cc2cc(F)cc(C(F)(F)F)c2)c2c(N)ncnc21 [GSK2635225] | 0% | 0% | 9% | 7% | 0% | 8% | 1% | 0% | 0% | 41% | 10% | 0% | 29% | 0% | 18% | 0% | 2% | 20% | 0% | 0% |
| Cc1ccc(NC(=O)c2ccnc(N3CCCCC3)c2)cc1-c1ccc(C(=O)NCC2CC2)cc1 [GW775610] | 0% | 39% | 19% | 0% | 5% | 0% | 0% | 0% | 0% | 5% | 0% | 0% | 0% | 0% | 0% | 0% | 14% | 0% | 0% | 0% |
| Cl.O=C(Nc1ccc(Oc2ccc3[nH]c(NC(=O)c4ccco4)nc3c2)cc1)Nc1cc(C(F)(F)F)ccc1F [GW683134] | 0% | 13% | 45% | 3% | 14% | 0% | 0% | 0% | 0% | 83% | 0% | 0% | 23% | 0% | 51% | 0% | 100% | 0% | 76% | 6% |
| COc1ccc(NC(=O)c2ccoc2)cc1-c1ccc(C(=O)NCC2CC2)cc1 [GW810437] | 8% | 0% | 9% | 48% | 0% | 19% | 25% | 0% | 0% | 0% | 18% | 12% | 10% | 25% | 0% | 0% | 12% | 0% | 0% | 0% |
| CC(C)c1nc(-c2ccc(F)c(NS(=O)(=O)c3c(F)cccc3F)c2)c(-c2ccnc(Nc3ccc(N4CCOCC4)nc3)n2)s1 [GSK1804250] | 0% | 16% | 3% | 25% | 8% | 20% | 25% | 88% | 99.5% | 91.4% | 17% | 0% | 100% | 99.9% | 54% | 0% | 18% | 39% | 8% | 74% |
| Cc1ccc(O)cc1Nc1ccnc2cc(-c3ccc(CN4CCCCC4)o3)ccc12 [GW557777] | 0% | 87% | 0% | 0% | 0% | 0% | 1% | 83% | 97.8% | 34% | 11% | 0% | 100% | 23% | 32% | 0% | 15% | 22% | 61% | 0% |
